# Assay results published in PubChem BioAssay (NCATS).
# Results filed as inconclusive are left out. Where a call stands in place of a potency, no number is given. The source made the active and inactive calls. The call rests on the fitted dose curve; in most records, active means well fitted inhibition curve with a large enough effect; inconclusive means small, poorly fitted or top-dose-only effect; inactive means flat fitted curve, though single readings scatter.
# Target: Calcium and integrin-binding protein 1 (Homo sapiens) (UniProt Q99828)
# Sequence (Q99828 whole entry, looked up): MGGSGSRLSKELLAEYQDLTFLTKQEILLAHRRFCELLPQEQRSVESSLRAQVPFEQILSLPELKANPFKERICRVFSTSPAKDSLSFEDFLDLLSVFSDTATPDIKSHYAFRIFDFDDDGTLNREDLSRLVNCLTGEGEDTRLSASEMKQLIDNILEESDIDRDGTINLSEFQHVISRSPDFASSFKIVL
# Assay: Primary qHTS for Identification of Calcium Integrin Binding Protein 1 (CIB1) Competitor (AID 1508620)
# Conditions: CIB1-GST / FITC-alphaIIb peptide fluorescence polarization; series mostly up to 57.7 µM
# Outline: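 Fluorescence polarization competition: CIB1-GST (1 uM final) preincubated with compound 15 min at room temperature, then FITC-labeled alphaIIb peptide (100 nM final) added for another 15 min. Polarization read at Ex 480/Em 540.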
# Potency means the concentration at half of the fitted maximal effect.
row,SMILES,Potency
1,COc1ccc(CCC(=O)Nc2nc3ccc(Cl)cc3s2)cc1OC,inactive
2,CCC[C@@H](NC(=O)[C@@H]1[C@H]2CCC[C@@H]2CN1C(=O)[C@@H](NC(=O)[C@@H](NC(=O)c1cnccn1)C1CCCCC1)C(C)(C)C)C(=O)C(=O)NC1CC1,inactive
3,C[C@@H]1CCO[C@H]2Cn3cc(C(=O)NCc4ccc(F)cc4F)c(=O)c(O)c3C(=O)N12,inactive
4,Cc1ccc(C(=O)N(CCCN)[C@@H](c2oc3cc(Cl)ccc3c(=O)c2Cc2ccccc2)C(C)C)cc1,inactive
5,CN1[C@H]2CC[C@H]1CC(OC(=O)c1c[nH]c3ccccc13)C2 (stereo not given in full),inactive
6,O=C1CCCC(=O)C1C(=O)c1ccc(C(F)(F)F)cc1[N+](=O)[O-],inactive
7,CN1CCN(c2ncc(-c3cc(Cl)cc(Cl)c3Cl)c(N)n2)CC1,inactive
8,NC(=O)c1ccc(N(C(N)=O)c2c(F)cccc2F)nc1-c1ccc(F)cc1F,inactive
9,C=C1[C@H](n2cnc3c(=O)[nH]c(N)nc32)C[C@H](O)[C@H]1CO,inactive
10,CC1=C(C(=O)Nc2cc3cn[nH]c3cc2F)C(c2ccc(C(F)(F)F)cc2)CC(=O)N1 (stereo not given),inactive
11,Clc1ccc(C2(c3ccc(-c4cn[nH]c4)cc3)CCNCC2)cc1,inactive
12,Nc1ccn([C@@H]2O[C@H](CO)[C@@H](O)[C@H]2O)c(=O)n1,inactive
13,Fc1ccc(C(c2ccc(F)cc2)N2CCN(CC=Cc3ccccc3)CC2)cc1,19.2 µM (active)
14,NC(=O)c1noc([C@H](CCCC2CCCCC2)CC(=O)NO)n1,inactive
15,CN(C)N=Nc1nc[nH]c1C(N)=O,inactive
